Screening results: PubChem, National Center for Advancing Translational Sciences (NCATS)
Rows were chosen to be rich in hits. Some 21% of all compounds tested hit in one or more screens of this group.
Shiga toxin inh: Shiga toxin inhibition; Vero cells, Shiga toxin protein synthesis inhibition reporter; inhibition, % at 38.7 µM; hit rate 9.2% among 290,000; in the data active = inhibition mostly above about 28%, no sharp cut-off; inactive = mostly below about 43%
Cycloheximide cs: counter-screen for Shiga toxin inhibitors: cycloheximide protein synthesis inhibition | cell reporter, cycloheximide protein synthesis inhibition counterscreen | max response, % | hit rate 12% among 300,000 | AID 2314; in the data active = max response mostly above about 13%, no sharp cut-off; inactive = mostly below about 14%; note: read at 38.3 µM for the half of the compounds with a filed dose
Pf growth 96h: inhibits malaria parasite growth, 96 h | AID 504834 | Potency, µM (series often up to 28.7 µM), hits mostly inhibitors | hit rate 6.9% among 320,000 | P. falciparum luciferase reporter growth, 96 h; active = well fitted inhibition curve with a large enough effect; inconclusive = small, poorly fitted or top-dose-only effect, or another doubt; inactive = no such curve, though single readings can be large or run the other way
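Two parasite generations (96 h, 37 C, 5% CO2) of compound exposure in infected erythrocytes (0.05% parasitemia, 2% hematocrit). Luciferase-reporter P. falciparum; decreased luminescence indicates inhibited growth, aimed at apicoplast-acting delayed death.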
NS1 function inh: inhibitors of influenza NS1 protein function; Potency, µM (highest dose often 46.1 µM); hit rate 0.4% among 270,000; note: actives are rising curves; nearly all actives have a fitted effect of over 50% in size
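OD600 was taken as the measure of yeast growth restored by compound in an NS1-expressing S. cerevisiae strain. Cells had been washed out of glucose medium and diluted 1:100 into galactose -URA medium, pH 6.0.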
SARS PLP yeast: SARS-CoV PLP inhibition in yeast; S. cerevisiae expressing SARS-CoV PLpro, growth rescue; hit rate 0.19% among 330,000; Potency, µM (series often up to 32.9 µM), most hits filed as activators; note: nearly all actives have a fitted effect of over 55% in size
Pf growth 48h: inhibits P. falciparum growth in the first generation, 48 h. P. falciparum luciferase growth in erythrocytes, 48 h. Potency, µM (highest dose often 28.7 µM), most hits filed as inhibitors. hit rate 5.9% among 310,000. AID 504832; active = well fitted inhibition curve with a large enough effect; inconclusive = small, poorly fitted or top-dose-only effect, or another doubt; inactive = no such curve, though single readings can be large or run the other way
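Luciferase-expressing P. falciparum in infected erythrocytes (2% hematocrit, 0.1% parasitemia final) in RPMI 1640/0.5% Albumax were exposed to compound for 48 hours at 37 C, 5% CO2; growth read as luminescence.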
Numbers stand for hits; – = inactive; ? = inconclusive; · = not tested or not shown; [ ] = dose if it differs, or a comment. Unless noted, calls come from the whole dose curve.

SMILES | Shiga toxin inh | Cycloheximide cs | Pf growth 96h | NS1 function inh | SARS PLP yeast | Pf growth 48h
O=C1c2ccccc2[C@@H]2C[C@@H](O)[C@H](Nc3cccc(C(F)(F)F)c3)CCN12 | · | · | · | · | – | ·
O=C(O)CCC(=O)Nc1ccccc1C(=O)NC1CCCCC1 | – | – | – | – | – | –
O=C(CSc1ccccn1)Nc1ccc2ccccc2c1 | 77.5 | 52.8 | ? | – | – | –
CNC(=S)NNC(=O)c1oc2nc(-c3ccccc3)cc(C)c2c1N | – | – | – | – | – | –
COc1ccccc1Nc1nc(N)nc(CCl)n1 | 39 | 21 | – | – | – | ?
O=C(c1cc(F)ccc1F)C1CCCN(Cc2cccn2-c2ccccn2)C1 (stereo not drawn) | – | – | ? | – | – | ?
CCCCNS(=O)(=O)c1ccc2c(c1)oc(=O)n2CC(=O)OCC | – | – | ? | – | – | ·
CCN1C(=O)/C(=C\c2ccco2)C(C(=O)OC)=C1C | – | – | – | – | – | ?
O=C(Nc1cccc(F)c1)NC1CCCCC1 | 96 | 32 | –[5.75 µM] | – | – | –
CCOC(=O)c1ccc(NC(c2ccc(N(C)C)cc2)P(=O)(OC(C)C)OC(C)C)cc1 (stereo not drawn) | – | – | – | – | – | 13µM
Cc1cc(C)n2cc(CSc3ncn[nH]3)nc2n1 | – | – | – | · | – | –
O=S(=O)(N1CCOCC1)N1CCCN(S(=O)(=O)N2CCOCC2)CC1 | – | – | – | – | – | –
O=C(Nc1ccc(N2CCOCC2)c(Cl)c1)c1ccccc1F | 109 | 35 | · | – | – | –
CC1CN(c2oc(-c3cccs3)nc2C#N)CC(C)O1 (stereo not drawn) | – | – | – | – | – | 10µM
O=C(CSc1n[nH]c(=O)[nH]c1=O)Nc1ccc2c(c1)C(=O)c1ccccc1C2=O | 67.7 | 27.1 | – | – | – | –
O=C(N/N=C/c1c(O)n(Cc2ccco2)c(=O)[nH]c1=O)c1ccccc1O | 73 | 22 | – | – | ? | –
Cc1cc(C)cc(Cn2ncc(Cl)c(Cl)c2=O)c1 | – | 36 | – | – | – | –
COc1cc2c(cc1OC)-c1nnc(-c3cccs3)n1C1(CCCC1)C2 | – | – | ? | – | – | –
CCCCC(=O)Nc1nc(C)c(C(C)=O)s1 | – | – | – | – | – | ·
CCOC(=O)c1nc(C)n(-c2cc(OC)c(Cl)cc2Cl)n1 | 41 | 46 | – | · | – | –
Cc1cc(C)nc(SCCn2c(N(C)Cc3ccccc3)nc3c2c(=O)n(C)c(=O)n3C)n1 | – | – | ? | – | – | 7.4µM
C/C(=N\NC(=O)c1ccc(OC2OCCOC2Oc2ccc(C(=O)N/N=C(\C)c3ccncc3)cc2)cc1)c1ccncc1 (stereo not drawn) | – | – | ? | – | – | 1.7µM
Cc1cccc(C(=O)OCC(=O)Nc2c(C)n(C)n(-c3ccccc3)c2=O)c1O | · | · | · | · | – | ·
COc1ccccc1NC(=O)C1=C(C)Nc2nnnn2C1c1cc(Br)ccc1OC (stereo not drawn) | – | – | ? | – | – | –
CC(=O)c1sc(NC(=O)C2(F)C(F)(F)C(F)(F)C(F)(F)C(F)(F)C2(F)F)nc1C | – | – | – | – | – | 8.3µM
SMILES | Shiga toxin inh | Cycloheximide cs | Pf growth 96h | NS1 function inh | SARS PLP yeast | Pf growth 48h
CCOc1ccc(Br)cc1C(=O)N/N=C/c1ccccn1 | – | – | ? | – | – | 9.3µM
CC(=O)NC(Cc1ccccc1F)C(=O)NC1CCN(C(=O)NCc2ccccc2)CC1 (stereo not drawn) | – | – | – | – | – | –
O=C(c1ccc2ccccc2n1)N1CCN(c2ccccc2)CC1 | – | – | · | – | – | –
O=C(Nc1ccc(Cl)c(S(=O)(=O)N2CCOCC2)c1)C1CCCC1 | · | · | · | · | – | ·
COc1ccc(F)cc1C(=O)C1CCCN(Cc2cccn2-c2ccccn2)C1 (stereo not drawn) | – | – | 3.3µM | – | – | 10µM
COc1cccc(N2CCN(C(=O)CCS(=O)(=O)c3ccc4c(c3)oc(=O)n4C)CC2)c1 | – | – | 5.2µM | – | – | ?
COc1ccccc1C(=O)Nc1ccc2c3c(cccc13)CC2 | 87 | 38 | – | – | – | –
Cc1ccc(CC(=O)O/N=C(\N)c2ccccn2)cc1 | 84 | 82 | – | – | – | –
O=C(NC1CCN(C(=O)Nc2cccc(Cl)c2)CC1)C1CCCCC1 | – | – | – | – | – | –
Nc1[nH]c(N=NC(=O)c2ccccc2O)c2ccccc12 | 81 | 58 | – | – | – | –
O=C(c1cc(-c2ccc(Br)cc2)nc2ccccc12)N1CCN(c2ccccc2O)CC1 | · | · | 5.86µM | · | – | 5.86µM
